Test results published in PubChem BioAssay (NCI).
Values joined by “and” are separate entries in the source; they are usually repeats but may differ in a detail not shown here. Identical values can stand only once. The panel holds about 83,000 compounds, 20% with a hit somewhere; the sample as a whole holds those more often.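 Interpretation: 100, growth as untreated; towards 0, rising growth inhibition; 0, no net growth; 0 to -100, cell death. Compounds scoring below 10 were considered active.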 Active and inactive are the calls of the source.

Key:
Test in all cases: NCI-60 one-dose screen, 48 h (100 = growth as untreated, 0 = no growth, -100 = all killed)
Details in all cases: 10 µM
[1] = test system: K-562 leukemia
[2] = test system: RXF 393 renal
[3] = test system: UACC-257 melanoma
[4] = test system: SK-MEL-2 melanoma
[5] = test system: SN12C renal
[6] = test system: RPMI-8226 leukemia
[7] = test system: OVCAR-3 ovarian
[8] = test system: BT-549 breast
[9] = test system: MDA-MB-435 melanoma
[10] = test system: HCC-2998 colon
[11] = test system: HOP-92 NSCLC
[12] = test system: TK-10 renal
[13] = test system: CAKI-1 renal

Measured: growth

COc1cc2c(O[C@@H]3OC[C@H](O)[C@H](O)[C@H]3O)c3c(c(-c4ccc5c(c4)OCO5)c2cc1OC)C(=O)OC3
inactive: [1] 19.3% | [2] 53.6% | [3] 23.6% | [4] 49% | [5] 56.2% | [6] 89.8% | [7] 80.2% | [8] 31% | [9] 39.5% | [10] 73.4%

CC1=C(CN(O)C(N)=O)C2=C(C)C3(CC3)[C@@](C)(O)C(=O)C2=C1
active: [11] -21.1% | [2] -78.9% | [3] -14.7% | [4] -47.8% | [12] -15% | [13] -3.78% | [7] -26.9% | [8] -24.5% | [9] -20.2% | [10] -53.2%
inactive: [1] 95.4% | [5] 15.4% | [6] 91.5%

CC1=C(CN(O)C(N)=O)C2=C(C)C3(CC3)[C@](C)(O)C(=O)C2=C1
inactive: [5] 25.1% | [8] 12.9%
active: [11] -3.67% | [1] 0.207% | [2] -85.3% | [3] 6.8% | [4] -28.8% | [12] -5.27% | [13] 4.61% | [6] -22.7% | [7] -3.14% | [9] -42.8% | [10] -63.1%

COc1cccc2c1cc([N+](=O)[O-])c1c(C(=O)O)cc3c(c12)OCO3
inactive: [11] 95.3% | [1] 97.6% | [2] 104% | [4] 108% | [5] 113% | [12] 100% | [13] 87.1% | [6] 97.7% | [7] 126% | [8] 120% | [9] 107% | [10] 91.3%

CC1=C2C(=O)[C@](C)(CO)C=C2C(=O)[C@](C)(O)C12CC2
inactive: [1] 16.5% | [3] 25.3% | [5] 40.2% | [13] 45.8%
active: [11] -6.97% | [2] -82.9% | [4] -35.6% | [12] -6.25% | [7] 4.36% | [8] 8.15% | [10] -2.5%

C/C=C/CC(C)C(O)[C@H](NC(=O)[C@@H]1CCCN1C(=O)C(C)(C)NC(=O)CCCCCCCCC)C(=O)NC(C)(C)C(=O)N[C@@H](CCC(N)=O)C(=O)N[C@H](CCC(N)=O)C(=O)NC(C)(C)C(=O)NC(C)(C)C(=O)N[C@@H](CCC(N)=O)C(=O)N[C@H](CC(C)C)C(=O)N[C@H](CO)CC(C)C (stereo partly drawn)
active: [11] -16.5% and -24.9% | [2] -54.3% and -73.3% | [3] -71.9% and -73.2% | [4] -48.1% and -31.4% | [5] 2.83% and -20.9% | [6] -13.2% and -31.7% | [7] -18.7% | [8] -77.4% and -78.3% | [9] -52.8% and -87.1% | [10] -36.1% and -5.11%
25.8% (inactive) and -4.38% (active): [12]
-50.1% (active) and 18% (inactive): [1]
17.6% (inactive) and 1.1% (active): [13]

N#Cc1c(-n2c(Br)c(Br)c3cc(Br)ccc32)[nH]c2c(Br)cc(Br)cc12
active: [11] -31.4% | [1] 7.11% | [2] -31.7% | [3] -23.8% | [4] -61.2% | [5] 0.622% | [12] -2.55% | [13] -3.39% | [6] -3.21% | [8] -54.7% | [9] -0.901% | [10] 2.82%

C[C@@H]1CCC/C=C/[C@H]2C[C@@H](O)C[C@@H]2[C@@H](O)/C=C/C(=O)O1
inactive: [1] 15% | [5] 11.4% | [9] 17.5% | [10] 21.1%
active: [11] -4.99% | [2] -8.61% | [4] -38.9% | [12] -45% | [6] -1.65% | [7] -1.9% | [8] 6.57%

CN1C(=O)[C@]23SSC1(C)C(=O)N2[C@H]1Nc2ccccc2C1([C@@]12c4ccccc4N[C@@H]1N1C(=O)C4(C)SS[C@]1(C(=O)N4C)[C@H]2O)[C@@H]3O (stereo partly drawn)
active: [1] 2.18% | [2] -93.3% | [3] -96.9% | [5] -96.1% | [12] -95.7% | [13] -99.8% | [6] -16.9% | [8] -99.5% | [9] -94.3% | [10] -83.8%

CC(C)=CCc1c2c(c(O)c3c1O[C@]14C(=C[C@@H]5C[C@H]1C(C)(C)O[C@@]4(C/C=C(/C)C(=O)O)C5=O)C3=O)C=CC(C)(C)O2
active: [11] -53.6% | [1] 2.2% | [2] -85.5% | [3] -77.2% | [4] -75.2% | [5] -26.9% | [6] -8.35% | [7] -93.9% | [8] -11.2% | [9] -80.1% | [10] -88.1%

CC1=C2C(=C[C@@](C)(COC(=O)c3ccc(S(=O)(=O)F)cc3)[C@@H]2OC(=O)c2ccc(S(=O)(=O)F)cc2)C(=O)[C@](C)(O)C12CC2
inactive: [1] 23.8% | [3] 60% | [5] 21% | [6] 67%
active: [11] -17.1% | [12] -3.99% | [13] -2.73% | [8] -90.2% | [9] 3.18% | [10] -60%

COc1cc2c(O[C@@H]3OC[C@H](OC(C)=O)[C@H](OC(C)=O)[C@H]3O)c3c(c(-c4ccc5c(c4)OCO5)c2cc1OC)C(=O)OC3
inactive: [2] 54.4% | [12] 42.3% | [13] 13.8% | [7] 59.4% | [8] 23.4%
active: [11] -13.3% | [3] -35.8% | [4] -31.8% | [6] -2.08% | [9] 4.94%

C/C=C/CC(C)C(O)[C@H](NC(=O)[C@@H]1CCCN1C(=O)C(C)(C)NC(=O)CCCCCCCCC)C(=O)N[C@@](C)(CC)C(=O)N[C@@H](CCC(N)=O)C(=O)N[C@H](CCC(N)=O)C(=O)NC(C)(C)C(=O)NC(C)(C)C(=O)N[C@@H](CCC(N)=O)C(=O)N[C@H](CC(C)C)C(=O)N[C@H](CO)CC(C)C (stereo partly drawn)
-17.8% (active) and 16.5% (inactive): [1]
-12% (active) and 13.2% (inactive): [10]
-61.8% (active) and 31.5% (inactive): [2]
inactive: [4] 13.2% and 89.1% | [5] 18.6% and 12.1% | [12] 59.9% and 97.1% | [13] 13.1% and 44.1% | [7] 76.2%
active: [3] -66.9% and 3.39% | [8] -33.5% | [9] -84.2% and -6.26%
7.09% (active) and 29.1% (inactive): [6]
7.21% (active) and 76.4% (inactive): [11]

Cc1ccc(CNc2nc3ccc(OC/C(=C/F)CN)cc3o2)cn1
active: [5] -37.4%
inactive: [11] 93.9% | [1] 108% | [2] 69.1% | [3] 104% | [4] 110% | [12] 71.9% | [13] 68.3% | [6] 105% | [7] 109% | [9] 99.6% | [10] 111%

CCCCCCCCCC(=O)N[C@@](C)(CC)C(=O)N1CCC[C@H]1C(=O)N[C@@H](CC(C)C)C(=O)N[C@@](C)(CC)C(=O)N[C@@H](CCC(N)=O)C(=O)N[C@H](CCC(N)=O)C(=O)NC(C)(C)C(=O)NC(C)(C)C(=O)N[C@@H](CCC(N)=O)C(=O)N[C@H](CC(C)C)C(=O)N[C@H](CO)CC(C)C
-15.6% (active) and 21.9% (inactive): [1]
active: [11] -93.1% and -69.1% | [2] -89.1% and -89.3% | [3] -88.1% and -80.1% | [4] -90.7% and -86% | [5] -86.9% and -98.8% | [12] -73.6% and -83.4% | [13] -92.4% and -100% | [6] -53.6% and -31.8% | [7] -74.5% | [8] -91% and -85.5% | [9] -94% and -97.5% | [10] -87.4% and -89.4%

O=C(CCCc1ccc(N(CCCl)CCCl)cc1)OCc1ccccc1
inactive: [11] 103% | [1] 93.8% | [2] 109% | [3] 94.1% | [4] 111% | [5] 79.1% | [12] 107% | [13] 73.7% | [6] 96.3% | [8] 95.5% | [9] 94.4% | [10] 101%

C=C1[C@@H](C)C2[C@H](Cc3ccccc3)NC(=O)[C@]23[C@H](OC(C)=O)/C=C/[C@@](C)(O)C(=O)[C@@H](C)C/C=C/[C@H]3[C@@H]1O (stereo partly drawn)
inactive: [1] 76.1% | [4] 81.5% | [5] 79% | [12] 26.4% | [6] 19.8% | [7] 81.2% | [8] 12.4% | [9] 64.1% | [10] 78.5%
active: [11] -37.8% | [2] -1.19%

C[C@@H]1C[C@H]2C(=O)O[C@@H](C)C(NC(=O)[C@H](Cc3cc(F)cc(F)c3)NC(=O)Nc3ccc(OS(=O)(=O)F)cc3)C(=O)N3CCC[C@H]3C(=O)N3CCO[C@H](C)[C@H]3C(=O)N[C@@H](CO)C(=O)N2C1 (stereo partly drawn)
active: [11] 9.16% | [2] -5.55%
inactive: [1] 20.7% | [3] 16.2% | [5] 21.1% | [12] 71.7% | [13] 39.4% | [6] 19.7% | [8] 22.4% | [9] 20.8% | [10] 23.9%
